From PubChem BioAssay (NCATS) come the findings set out here.

Results filed as inconclusive are left out. Where a call stands in place of a potency, no number is given. Activity calls are given as the source filed them. The call rests on the fitted dose curve; in most records, active means well fitted inhibition curve with a large enough effect; inconclusive means small, poorly fitted or top-dose-only effect; inactive means no such curve, though single readings can be large or run the other way. Starred links: 1 amine or outer side, 2 acyl side, 3 side chain; linkers in the order of their positions; H or OH if unused. Positions of bridges follow the written chain, without caps; N, C: chain ends. Non-standard residues stand in square brackets, D forms with d. Residues, ends and D or L forms follow the SMILES beside them. ξ: configuration not given here. *: point of attachment. X3 = C[C@@H](Oc1ccc([C@H](N[*:1])C(=O)[*:2])cc1)[C@]1(/C=C\C(=O)[*:3])CO1; d(aIle) = CC[C@H](C)[C@@H](N)C(=O)O; X2 = CC(C)[C@@H](O)C(C)C(=O)*; ξNMeF = CNC(Cc1ccccc1)C(=O)O; ξT = CC(O)C(N)C(=O)O; ξS = NC(CO)C(=O)O
Potency means the concentration at half of the fitted maximal effect.

The test in a line: qHTS for inhibitors of ER calcium dysfunction: SERCaMP assay screened against the NCATS CANVASS Library (AID 1347393). Further: nearly all actives have a fitted effect of over 40% in size. Conditions: SH-SY5Y GLuc-SERCaMP (Gaussia luciferase released on ER calcium loss) secretion, thapsigargin, luminescence; series mostly up to 76.6 µM. An excerpt: Natural products and their derivatives continue to be wellsprings of nascent therapeutic potential. However, many laboratories have limited resources for biological evaluation, leaving their previously isolated or synthesized compounds largely or completely untested. To address this issue, the Canvass library of natural products was assembled (https://tripod.nih.gov/canvass), in collaboration with academic and industry researchers, for quantitative high-throughput screening (qHTS) across a diverse set of cell-based and biochemical assays. The pure (>85% purity by liquid chromatography/mass spectrometry [LC/MS]) Canvass library of 346 natural products were submitted by 45 academic laboratories and companies around the world. We collected pure natural products to circumvent deconvolution and structure elucidation due to time and resource limitations. The library was formatted into 1536-well plates and evaluated in 50 qHTS (in an 11-pnt concentration series) bioassays with broad scope of disease-relevant mechanisms. The resulting data set from 50 different assays was then systematically analyzed to identify overall trends and specific natural products with interesting biological activities. Reported herein are the results of each individual qHTS and their corresponding assay protocol. The SERCaMP assay detects ER calcium dysfunction. A Gaussia luciferase-based reporter protein (GLuc-SERCaMP) is expressed in SH-SY5Y cells and secreted in response to ER calcium depletion. Small molecules that stabilize ER calcium inhibit GLuc-SERCaMP release. National Center for Advancing Translational Sciences (NCAwsTS), Rockville, MD National Institute of Health (NIH), Bethesda, Maryland
SERCaMP assay protocol: 1. In a white-solid bottom 1536-well tissue culture plate (Corning 7494), 5 uL of SH-SY5Y-GLuc SERCaMP MJH297 derived (MP_G) cells were dispensed using a Multidrop Combi (Thermo Fisher Scientific) at a final concentration of 1000 cells / well. 2. The assay plates were incubated for 4 hours at 37C, 5% CO2, 95% humidity to acclimate and attach. 3. […] of compounds (in DMSO; columns 5-48), and positive control Bromocriptine (10 mM; 1:2 dilution; 16-points; n = 2; column 2, rows 1-32) were pin transferred into the assay plates using the Kalypsis pin tool (Wako USA) equipped with a 1536-well pin heads. This yields a final CANVASS compound concentration of 0.001 - 38.2 uM. 4. The assay plates were incubated for 16 hours at 37C, 5% CO2, 95% humidity. 5. After compound treatment, 1 uL per well of (6x) 600 nM Thapsigargin into column 1, rows 17 - 32; column 2, rows 1 - 32; columns 4 - 48, rows 1 - 32 using the BioRAPTR liquid dispenser. As a control 1 uL of (1x) Media was dispensed into column 1, rows 1 - 16; and into column 3, rows 1 - 32. 6. The assay plates were incubated for 4 hours at 37C, 5% CO2, 95% humidity. 7. After 4 hours, 1 uL of (7x) substrate Coelenterazine (diluted 1:200 in Pierce Glow Assay buffer) was dispensed into columns 1 - 48, rows 1 - 32. 8. The plates were centrifuged for 5 seconds at 1000 rpm. 9. Luminescence signal was obtained via the ViewLux plate reader (Perkin Elmer) using the clear emission filter and 1x binning, 5 seconds exposure settings.
(Quantitative high-throughput screening tests each substance at several concentrations.)
As to `CC[C@H](C)[C@H]1NC(=O)[C@@H](NC(=O)C(C)[C@H](O)C(C)C)[C@@H](C)OC(=O)C2COC(=O)CNC(=O)/C=C\[C@]3(CO3)[C@@H](C)Oc3ccc(cc3)[C@H](NC1=O)C(=O)N(C)C(Cc1ccccc1)C(=O)NC(C(C)O)C(=O)N2` (stereo not given in full) (X2-T[d(aIle)][X3][ξNMeF][ξT][ξS]; ester 1-C; linker 3-6 via G), the Potency result is “inactive”.

For `COC1=C(C2=C(OC)C(=O)c3cc4c(c(O)c3C2=O)C(=O)O[C@H](C)C4)C(=O)c2c(cc3c(c2O)C(=O)O[C@H](C)C3)C1=O`, the Potency entry was “inactive”.

For the molecule `C=C(C)[C@H]1C(=O)c2c3c(cc4c5c(n1c24)[C@@]1(C)[C@@H](CC[C@H]2[C@](C)(/C=C/C=C(\C)C(=O)O)[C@@H](O)CC[C@@]21C)C5)C1=CC(C)(C)OC(C)(C)[C@H]1[C@@H]3O`, the Potency result was “inactive”.

On to `C/C=C1/CN2CC[C@]34C(=C(C(=O)OC)[C@H]1C[C@H]23)Nc1ccccc14`, for which the Potency is 19.3 µM (active).

For `CCC(=O)N[C@@H](C[C@H](C)C(Cl)(Cl)Cl)C(=O)N1C(=O)C=C(OC)[C@@H]1C[C@H](C)C(Cl)Cl`, the Potency was 27.2 µM (active).

With `CC[C@@H]1CN2CCC3(Nc4cccc(OC)c4C3=O)[C@@H]2C[C@@H]1/C(=C\OC)C(=O)OC` (stereo not given in full), the Potency is 12.2 µM (active).

As to `C=C[C@H]1CN2CCc3c([nH]c4cccc(OC)c34)[C@@H]2C[C@@H]1/C(=C\OC)C(=O)OC`, the Potency was 17.2 µM (active).

`C=CC(C)(C)[C@@]12C[C@H]3C(=O)N/C(=C\c4cnc[nH]4)C(=O)N3[C@@H]1Nc1ccccc12`: the Potency is 34.3 µM (active).

In the case of `O[C@H]1C=C[C@@]23CCN(Cc4cc5c(cc42)OCO5)[C@@H]3C1`, the Potency result was “inactive”.

On to `CO[C@H]([C@@H](C)[C@H]1O[C@]1(C)C[C@H](C)/C=C/C=C(\C)[C@H]1O[C@@H](CC(=O)O)CC[C@@H]1C)[C@@H](C)O`, for which the Potency result was “inactive”.

In the case of `C/C(=C\[C@H](C)C(=O)C[C@H](O)CC1CC(=O)NC(=O)C1)[C@@H]1OC(=O)/C=C/CC/C=C/C=C/[C@@H]1C`, the Potency entry is “inactive”.

For `CO[C@H]1C[C@H](O[C@H]2[C@@H](O)C[C@H](O[C@H]3CC[C@]4(C=O)[C@H]5CC[C@]6(C)C(C7=CC(=O)OC7)CC[C@]6(O)[C@@H]5CC[C@]4(O)C3)O[C@@H]2C)O[C@H](C)[C@H]1O[C@H]1C[C@@H](OC)[C@@H](O[C@@H]2O[C@H](CO)[C@@H](O)[C@H](O)[C@H]2O)[C@@H](C)O1` (stereo not given in full), the Potency result is “inactive”.

As to `C/C=C/[C@@H]1[C@H]2C[C@@H](C)CC[C@@H]2C(C)=C[C@H]1C(=O)c1c(O)c(-c2ccc(O)cc2)c[nH]c1=O`, the Potency was 19.3 µM (active).

As to `COC1C(O)C(C)OC(OC2C(Oc3cccc4c(O)c5c(=O)oc6ccc(C)c7c(=O)oc(c34)c5c67)OC(C)C(O)C2O)C1O` (stereo not given), the Potency entry was “inactive”.

Consider `CC[C@@H]1CN2CCc3c([nH]c4cccc(OC)c34)[C@@H]2C[C@@H]1/C(=C\OC)C(=O)OC`, for which the Potency was 8.6 µM (active).

As to `CO[C@@H](/C=C/CC/C=C/C(=O)O)[C@@H](O)[C@H](C)/C=C(\C)[C@H](O)[C@H](C)C(=O)CCCC1CC(=O)NC(=O)C1`, the Potency entry is “inactive”.

As to `C[C@]12CC(O)C3[C@@H](CCC4C[C@@H](O)CC[C@@]43CO)[C@@]1(O)CC[C@@H]2C1=CC(=O)OC1` (stereo not given in full), the Potency entry was “inactive”.

As for `CCCCC1CC[C@H]2CCCC(CCC)N12` (stereo not given in full), the Potency entry is “inactive”.

As for `C/C=C(\C)C(=O)O[C@@H]1[C@@H](O)[C@@H]2O[C@H]3[C@H](O[C@@H](CCCCC)CCCCCCC(=O)CCC(=O)OC[C@@H](O2)[C@H]1OC(=O)/C=C/c1ccccc1)O[C@H](C)[C@H](OC(C)=O)[C@@H]3O`, the Potency was 0.086 µM (active).

`C[N+](C)(C)CCc1c[nH]c2ccccc12`: the Potency entry is “inactive”.

For the molecule `C1=C2CCCN[C@H]2C2CC1[C@H]1CCCCN1C2` (stereo not given in full), the Potency entry is “inactive”.

As for `CO[C@H]1[C@H](O[C@H]2CC[C@]3(C=O)[C@H]4CC[C@]5(C)[C@@H](C6=CC(=O)OC6)CC[C@]5(O)[C@@H]4CC[C@]3(O)C2)O[C@H](C)[C@H](O)[C@@H]1OC`, the Potency result was “inactive”.

As to `CC[C@H]1CN2CCc3c([nH]c4cccc(OC)c34)[C@@H]2C[C@@H]1/C(=C\OC)C(=O)OC`, the Potency is 13.6 µM (active).

With `C[C@]12CCC3[C@@H](CC[C@@H]4C[C@@H](O)CC[C@]34CO)[C@@]1(O)CC[C@@H]2C1=CC(=O)OC1` (stereo not given in full), the Potency entry was “inactive”.

As for `C/C=C1/CN2CC[C@@]34c5ccccc5N(C)[C@@H]3[C@@H]2C[C@@H]1[C@H]4C(=O)OC`, the Potency was 0.86 µM (active).
